The values that follow come from PubChem BioAssay AID1851 (National Center for Advancing Translational Sciences (NCATS), 2009).

About 2,600 (16%) of roughly 16,000 compounds were called active. Inconclusive results (about 20%) are left out. The list is a sample of the results. Values without a mark were called inactive. Calls follow the shape of the dose curve; as a rule, active = well fitted curve in the direction sought with a large enough effect; inconclusive = small, poorly fitted or top-dose-only effect, or effect the other way; inactive = no such curve, though single readings can be large or run the other way.

What is called AC50 is the concentration giving half of the maximal activity seen.
% is scaled to controls: 0 for no effect and ±100 for the full control effect.

The target in this test is Cytochrome P450 2D6 (Homo sapiens) (UniProt P10635). In words: Cytochrome panel assay with activity outcomes. The note with it: recombinant CYP, pro-luciferin dealkylation, luminescence, p450-cyp2d6; series mostly up to 57.1 µM; activity, negative = inhibition: at the top concentration.
Chain of Cytochrome P450 2D6 (Homo sapiens) (P10635 whole entry, looked up): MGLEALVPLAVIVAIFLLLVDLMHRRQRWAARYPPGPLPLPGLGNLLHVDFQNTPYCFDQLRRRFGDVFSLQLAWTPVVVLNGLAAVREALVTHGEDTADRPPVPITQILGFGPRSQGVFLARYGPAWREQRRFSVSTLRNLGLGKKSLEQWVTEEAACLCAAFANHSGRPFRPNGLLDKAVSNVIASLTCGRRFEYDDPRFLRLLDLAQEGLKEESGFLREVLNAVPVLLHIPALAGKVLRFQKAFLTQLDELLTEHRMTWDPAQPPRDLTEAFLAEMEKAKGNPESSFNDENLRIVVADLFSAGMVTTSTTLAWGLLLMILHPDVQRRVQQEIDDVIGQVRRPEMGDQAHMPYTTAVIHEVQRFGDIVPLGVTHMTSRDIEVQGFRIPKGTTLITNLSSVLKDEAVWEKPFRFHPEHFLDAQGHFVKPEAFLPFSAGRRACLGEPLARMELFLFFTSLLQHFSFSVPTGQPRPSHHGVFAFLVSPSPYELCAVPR
With `O=C(/C=C/c1cc2c(cc1Br)OCO2)NCc1ccc(Cl)cc1`, the “activity, negative = inhibition” value was -23.8%. `CC(C)OCCCN1CN(S(=O)(=O)c2cccc(Cl)c2)c2nc3ccccc3nc21`: the “activity, negative = inhibition” value was -18.4%. Still for that read-out and setting: for `COc1cc(OC)cc(C(=O)NC(=S)Nc2ccc(Cl)c(C(=O)O)c2)c1` the value was -13.6%. The same measure, in the same setting: for `COc1cc(CN2CCCCC2)cc2cc(C(=O)O)c(=O)oc12` the value was 4.16% [at 11.4 µM]. Same read-out and setting: for `Cc1ccc([N+](=O)[O-])cc1NC(=S)NC(=O)C(C)(C)C` the value was 13.5%. Turning to `O=C(O)/C=C/C(=O)Nc1ccc(F)cc1F`, the “activity, negative = inhibition” value is 22.9%. For the molecule `CC(=O)c1cn(CCCCCCCCCCn2cc(C(C)=O)c(=O)[nH]c2=O)c(=O)[nH]c1=O`, the “activity, negative = inhibition” value is 10.7%. In the case of `Fc1ccc(Nc2ccnc(-c3ccc4c(c3)OCO4)n2)cc1`, the AC50 is 10 µM (active).

Regarding `Cc1ccccc1-c1cc(C(=O)Nc2nc3c(s2)CCCC3)c2ccccc2n1`, the “activity, negative = inhibition” value was -6.95%. Take `Cc1ccc(NC(=O)CN2CCC(NC(=O)Cc3ccccc3)CC2)cc1C`: the “activity, negative = inhibition” value is -27.2%. For the molecule `COc1ccc(-c2nc3cnc(N4CCN(C)CC4)nc3n(C)c2=O)cc1`, the AC50 entry is “inactive”. As for `O[C@@H](COc1ccc(Cl)cc1Cl)CN1CCCC1`, the AC50 was 0.316 µM (active). For the molecule `Cc1ccc(C(=O)COC(=O)CNC(=O)C(c2ccccc2)c2ccccc2)cc1[N+](=O)[O-]`, the “activity, negative = inhibition” value is -8.5%.

Take `CC(C)c1ccc(NC(=O)N(CCc2nc3ccccc3[nH]2)C2CCCC2)cc1`: the concentration at half-maximal activity (AC50) is 2.51 µM (active). Take `S=c1nc[nH]c2c1ncn2Cc1ccco1`: the “activity, negative = inhibition” value is 1.42% [at 11.4 µM]. Regarding `CN(CCOc1ccc(C[C@H](Nc2ccccc2C(=O)c2ccccc2)C(=O)O)cc1)c1ccccn1`, the AC50 is 0.0316 µM (active). On to `COC(=O)[C@H]1C[C@@H]1[C@H](NC(=O)c1cccnc1)c1ccccc1`, for which the “activity, negative = inhibition” value was -3.67%. The same measure, in the same setting: for `C[C@H](O)[C@H](O)[C@@H]1CNc2nc(N)[nH]c(=O)c2N1` the value was 2.53%. Regarding `CN1c2ccccc2C(C)(C)C12C=Nc1c(cc(N3CCOCC3)c3ccccc13)O2` (stereo not drawn), the “activity, negative = inhibition” value was -25.9%.

For the molecule `COc1ccccc1CNC(=O)CCCn1c(=O)c2ccccc2n(CC(=O)NC2CCCC2)c1=O`, the “activity, negative = inhibition” value is -29.3%.

`Cc1ccc(NC(=O)NNC(=O)Cn2nc(-c3ccccc3)c(-c3ccccc3)c(C#N)c2=O)cc1`: the “activity, negative = inhibition” value was -28.9%. Take `CCCCN(C)CCCNC(=O)c1ccc(N2CCCC2=O)cc1`: the “activity, negative = inhibition” value was 6.53%. For `Cn1c(=O)[nH]c(=O)c2c1nc(CN1CCOCC1)n2CCCO`, the “activity, negative = inhibition” value is 8.01%. In the case of `O=C(/C=C/c1ccco1)NC(=S)Nc1ccc(N2CCOCC2)c(Cl)c1`, the “activity, negative = inhibition” value is 2.74%. On the same count and under the same terms, for `O=C(Nc1cccc(F)c1)N1CC2(CCN(C(=O)c3cc(C(F)(F)F)cc(C(F)(F)F)c3)CC2)C1` the value was -2.33%. For the molecule `CO[C@H]1COC(=O)[C@H](C)NC(=O)C/C=C\[C@@H](C)[C@H](OC)COC(=O)[C@@H](OCc2ccccc2)/C=C\[C@@H]1C`, the activity, negative = inhibition was 3.57% [at 11.4 µM]. On to `CC(=O)OC[C@@H]1O[C@@H](O/N=C2/C[C@@H](O)[C@@H](O)[C@@H]3[C@@H]4C(=O)N([C@@H](C)c5ccccc5)C(=O)[C@H]4CC[C@@H]23)[C@H](OC(C)=O)[C@H](OC(C)=O)[C@@H]1OC(C)=O`, for which the activity, negative = inhibition was -0.595% [at 11.4 µM]. `NNC(=O)Cc1cccnc1`: the activity, negative = inhibition is 8.36% [at 11.4 µM].
